The text below walks through data of PubChem BioAssay (NCI).

Compounds without any hit were thinned out: in the full panel of roughly 83,000, 20% have a hit.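 Values shown are percent growth following 48 h exposure of cells in 96-well plates to a single concentration of compound; below 10 was considered active.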 Unmarked numbers belong to inactive results. The source made the active and inactive calls.

The assay concerns OVCAR-8 ovarian. As to the kind of experiment: NCI-60 one-dose screen, 48 h (100 = growth as untreated, 0 = no growth, -100 = all killed). Conditions: 10 µM unless noted. How it is done: Growth inhibition of the OVCAR-8 human tumor cell line is measured as a screen for anti-cancer activity. Cells are grown in 96 well plates and exposed to the test compound for 48 hours. Compounds are tested at a single concentration, which is 10^-5 M for most compounds. The reported endpoint is percent growth (GI% or GIPRCNT), where numbers from 0 - 100% represent growth inhibition, and numbers from -100% - 0 represent cell death. For example, a value of 40 represents 60% growth inhibition. A value of 0 means no net growth occurred over the course of the experiment. A value of -40 indicates 40% of cells at the beginning of the experiment died by the end of the experiment. A value of -100 means all cells are dead at the end of the experiment.
NCI-60 Human Tumor Cell Lines Screen was performed using the standard one-dose NCI protocol, which is described in more detail at https://dtp.cancer.gov/discovery_development/nci-60/default.htm.
Compounds with GIPRCNT values below 10 were considered active. Activity score was based on GIPRCNT using the following formula: […]
Score is 0 for GIPRCNT values of 100 or above, 50 for GIPRCNT values of 0, and 100 for GIPRCNT values of -100.
As to `C[C@@H]1CC[C@@H]2[C@@H]1[C@H](OC(=O)/C=C/c1ccccc1)[C@]1(CCCOCCOCCOCCOC(=O)CCCC[C@@H]3SC[C@@H]4NC(=O)N[C@@H]43)C[C@@H](OC(=O)CO)[C@@]2(C)O1`, the growth is 113%.

With `Cc1nc(Nc2ccc(S(=O)(=O)Nc3cc(C)on3)cc2)c2ccccc2n1`, the growth is 104%.

With `Cc1ccc(Nc2ccc(Nc3ccc(C)cc3S(=O)(=O)O)c3c2C(=O)c2ccccc2C3=O)c(S(=O)(=O)O)c1`, the growth was 97.6%.

In the case of `CO/C(=C1/NC(=O)C(Cc2ccc(O)c(Br)c2)N(C)C(=O)C(C)NC(=O)CCC/C=C(\C)CCC(C)OC1=O)c1ccccc1` (stereo not given), the growth was -14.6% (active).

On to `CC(C)CCC[C@@H](C)[C@H]1CCC2C3=CCn4c(=O)ccc(=O)n4C3CC[C@@]21C` (stereo not given in full), for which the growth was -39.7% (active).

On to `O=C(Nc1ccccc1)c1sc(-c2cccc(C(F)(F)F)c2)cc1O`, for which the growth was 66%.

In the case of `COc1cccc(CCC2CCCN(c3cc(C)nc(N)n3)C2)c1` (stereo not given), the growth is 24.4%.

For `O=c1oc2ccc(Cl)cc2cc1-c1cs/c(=N/N=C\c2ccc(Cl)cc2)n1/N=C/c1ccc(Cl)cc1`, the growth is 96.5%.

Regarding `COc1cc(C(=O)Nc2cc(O)c(CC=C(C)C)c(O)c2)cc2c1O[C@]1(C)CC[C@@H](O)C(C)(C)[C@H]1C2`, the growth is 31.3%.

With `Nc1nc(Nc2ccc(Cl)cc2)nn1S(=O)(=O)c1ccc(-c2ccc(F)cc2)cc1`, the growth was 83.8%.

Consider `CS(=O)(=O)c1ccc(-c2[nH]c3ccc(F)cc3c2/C=N/O)cc1`, for which the growth is 90.3%.

Take `Cc1nn(-c2ccccc2)c2c1C(c1ccc([N+](=O)[O-])cc1)C(C#N)=C(N)O2` (stereo not given): the growth was 90.9%.

With `NC(N)=N/N=C/c1ccc(Br)cc1`, the growth is 78.9%.

Turning to `CCc1nc2ccccc2[nH]1`, the growth is 101%.

With `N[C@@H]1CCC[C@H]1NCCCCN1C(=O)c2cccc3cccc(c23)C1=O`, the growth was 45%.

For `CCN(CC)CCOc1ccc(/C(=C(\C)c2ccc(OC)c(F)c2)c2ccc(Cl)cc2)cc1`, the growth is 76.7%.

With `O=C(NCc1cccnc1)c1cc(-c2csc3c(=O)cc(N4CCOCC4)oc23)cc2c1OCCO2`, the growth is 38%.

For `COc1ccc(C2CC(c3ccccc3)=NN2c2nc(C)c(C(C)=O)s2)cc1` (stereo not given), the growth was 101%.

Regarding `O=C1c2ccccc2C2(c3ccc(O)cc3)c3ccccc3Oc3cccc1c32` (stereo not given), the growth is 66.8%.

As for `CN(C)c1ccc(C#Cc2c(F)cccc2Cl)cc1`, the growth is 93.2%.

On to `CN(C)CN1CCN(c2ccc3nc(-c4ccc5nc(-c6ccc(C(F)(F)F)cc6)[nH]c5c4)[nH]c3c2)CC1`, for which the growth is 53%.

Turning to `NC(=O)c1c(NC(=O)c2ccc(C(F)(F)F)cc2Cl)sc2c1CCC(=O)C2`, the growth is 10.2%.

For `CC(C)OC(=O)OCOP(=O)(OCOC(=O)OC(C)C)C1CCCN(O)C1=O` (stereo not given), the growth is 2.91% (active).

Regarding `Cc1cc(-c2noc(C(F)(F)F)n2)ccc1N1CCN(c2cc(C(=O)N(C)C)no2)CC1`, the growth is 68.1%.

`CC(C)(C)c1ccc(C(=O)Nc2sc3c(c2C(N)=O)CCC(=O)C3)cc1`: the growth was 8.88% (active).

For the compound `CCCCCCNc1cc(C)nc2ccc(OC)cc12`, the growth was 65.3%.

For `Cl.Fc1c[c-]c(-c2ccccn2)c(F)c1.[Pt].c1ccc(P(c2ccccc2)C([PH+](c2ccccc2)c2ccccc2)[PH+](c2ccccc2)c2ccccc2)cc1`, the growth is 16.3%.

With `CCC(C)NCc1ccccc1` (stereo not given), the growth is 102%.

As to `COc1ccc(-c2cncnc2N)cc1OC`, the growth was 105%.

For `C/C(Cc1ccc(Cl)cc1)=C(/c1ccc(Cl)cc1)c1ccc(OCCN(C)C)cc1`, the growth is 69.2%.

As to `OCCCCc1nccc2c1[nH]c1ccccc12`, the growth is 102%.

For `c1ccc2c(c1)ncn2-c1nc2ccccc2n2c1nc1ccccc12`, the growth is 80.5%.

Consider `C=C(C)[C@@H]1CC[C@]2(C(=O)NCC(=O)O)CC[C@]3(C)[C@H](CC[C@@H]4[C@@]5(C)Cc6c([nH]c7ccccc67)C(C)(C)[C@@H]5CC[C@]43C)[C@@H]12`, for which the growth is 78.4%.

On to `COc1cc2cc(Oc3ccc(NC(=O)Nc4cc(C(F)(F)F)cc(C(F)(F)F)c4)cc3)c(C)nc2cc1OCCN1CCCCC1`, for which the growth was -48.1% (active).

In the case of `N=C(N)c1ccc(-c2ccc(-c3ccc(Cl)c(Cl)c3)o2)nc1`, the growth was -16.1% (active).

`COc1ccc2c(c1)/C(=C\c1sc(=S)[nH]c1O)C(C(=O)O)=N2`: the growth is 99%.

As for `[2H]c1nc(Nc2ncc(F)c(-c3cc(F)c4nc(C)n(C(C)C)c4c3)n2)c([2H])c([2H])c1CN1CCN(C([2H])([2H])C([2H])([2H])[2H])CC1`, the growth was 67.1%.

For `CCCCn1c(=O)[nH]c(N)c(C(c2ccc(F)cc2)c2c(N)[nH]c(=O)n(CCCC)c2=O)c1=O`, the growth was 66.5%.

Regarding `O=C(Nc1cccc2[nH]c(C(F)(F)F)nc12)c1cc(Cl)ccc1Cl`, the growth was 26.5%.

As to `Cl.[Pt].[c-]1ccccc1-c1ccccn1.c1ccc(P(c2ccccc2)C([PH+](c2ccccc2)c2ccccc2)[PH+](c2ccccc2)c2ccccc2)cc1`, the growth is 15.6%.
